Experimental findings from the supplement of paper PMC6522484 are described below.

Assay [1] has as its system DLD1. Put plainly: cell viability (CellTiter-Glo) relative to plate median (fraction of plate median); higher = more viable cells. Conditions: 5 µM; treatment time 24 h; reporter: 7TFP. The method in brief:
(§1)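 Colorectal cancer cell lines stably carrying lentiviral TCF/Wnt firefly luciferase reporters (7TFP or TCF4/Wnt) were plated in 384-well plates and, 24 h later, given library compounds at a final 5 µM for 24 h. Firefly luciferase or CellTiterGlo luminescence was read on parallel plates with a Tecan F500 reader. Each well's signal was normalised to the plate median in webcellHTS2 (additive, without log transformation). Values are the mean of two independent replicates.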
In general terms: Cellular ATP, detected with luciferase, serves as a proxy for viable cell number.

A further assay concerns HCT116. The description is as above. To be noted: 5 µM; treatment time 24 h; reporter: TCF4/Wnt. The method in brief:
as §1

In assay [2] the test system is SW480. The description is as above. To be noted: 5 µM; treatment time 24 h; reporter: 7TFP. In a few lines:
as §1

Assay [3] concerns DLD1. The assay is described as follows: TCF/Wnt firefly luciferase reporter signal relative to plate median (fraction of plate median); higher = higher Wnt reporter signal. Conditions: 5 µM; treatment time 24 h; reporter: 7TFP. The method in brief:
as §1
Background: In a reporter assay the amount or activity of a reporter protein is the signal.

Assay [4] deals with SW480. The assay is described as above. Conditions: 5 µM; treatment time 24 h; reporter: 7TFP. The method in brief: as §1

Values joined by “and” are separate entries in the source; they are usually repeats but may differ in a detail not shown here. Equal values may be shown once. ± gives the standard deviation of the averaged measurements.

As to `CC(=O)N1CCN(c2ccc(OCC3COC(Cn4ccnc4)(c4ccc(Cl)cc4Cl)O3)cc2)CC1` (stereo not given), the cell viability with DLD1 [1] is 0.997 ± 0.033; in the assay with HCT116, 0.9685 ± 0.005; in the assay with SW480 [2], 0.901 ± 0.012. The “TCF/Wnt firefly luciferase reporter signal” value is 1.05 ± 0.05 with DLD1 [3] and 1.01 ± 0.061 in the assay with SW480 [4].
For the molecule `CCCC1O[C@@H]2C[C@H]3[C@@H]4CCC5=CC(=O)C=C[C@]5(C)[C@H]4[C@@H](O)C[C@]3(C)[C@]2(C(=O)CO)O1` (stereo not given in full), the cell viability amounted to 1.03 ± 0.014 in the assay on DLD1 [1], 0.938 ± 0.1 in the assay with HCT116 and 0.912 ± 0.015 with SW480 [2]. Also, the “TCF/Wnt firefly luciferase reporter signal” value in the assay with DLD1 [3] came out at 1.09 ± 0.071; in the assay with SW480 [4], 0.81 ± 0.04.
Take `CCCNC(=O)NS(=O)(=O)c1ccc(Cl)cc1`: the results for the cell viability in the assay on DLD1 [1], in the assay on HCT116 and in the assay with SW480 [2] were 1.03 ± 0.11, 0.991 ± 0.042 and 1.07 ± 0.2, respectively. Moreover, the “TCF/Wnt firefly luciferase reporter signal” value in the assay on DLD1 [3] came out at 0.968 ± 0.013; in the assay with SW480 [4], 0.945 ± 0.016.
As for `CNC[C@H](O)c1ccc(O)c(O)c1`, the values for the cell viability in the assay on DLD1 [1], with HCT116 and in the assay on SW480 [2] were 0.9995 ± 0.00071, 1.05 ± 0.021 and 0.916 ± 0.064, respectively. Besides, the figures for the “TCF/Wnt firefly luciferase reporter signal” value with DLD1 [3] and in the assay with SW480 [4] were 1.11 ± 0.064 and 1.12 ± 0.042, respectively.
As to `C[C@H]1CC[C@@H](C(C)(C)O)CC2=C1CC[C@@H]2C`, the cell viability in the assay with DLD1 [1] came out at 0.964 ± 0.079; in the assay with HCT116, 1.025 ± 0.0071; in the assay with SW480 [2], 0.9715 ± 0.0078. Further, the “TCF/Wnt firefly luciferase reporter signal” value with DLD1 [3] turned out to be 0.907 ± 0.11; with SW480 [4], 0.86 ± 0.016.
As for `CC[N+](C)(C)c1cccc(O)c1`, the cell viability in the assay with DLD1 [1] stood at 0.956 ± 0.091; in the assay on HCT116, 0.984 ± 0.013; in the assay with SW480 [2], 0.908 ± 0.041. For the same molecule, the “TCF/Wnt firefly luciferase reporter signal” value in the assay on DLD1 [3] was 0.92 ± 0.14; in the assay on SW480 [4] it was 0.915 ± 0.044.
In the same order, the values of `CCCCN(CCCC)CCCOC(=O)c1ccc(N)cc1` are 0.877 ± 0.033, 0.92 ± 0.13, 0.954 ± 0.053, 1.11 ± 0.014 and 0.993 ± 0.011.
In the same order, the values of `Cc1cc(=O)[nH]c(=S)[nH]1` are 1.07 ± 0.05, 1.01 ± 0.072, 0.979 ± 0.018, 1.07 ± 0.071 and 0.9835 ± 0.0064.
For `COc1ccc(C(=O)c2ccccc2O)c(O)c1`, in that order: 0.953 ± 0.022, 0.977 ± 0.0028, 0.952 ± 0.016, 1.16 ± 0.042 and 1.06 ± 0.057.
As for `O=C1c2cccc(O)c2C(=O)c2c(O)cccc21`, the cell viability was 0.96 ± 0.013 with DLD1 [1], 0.923 ± 0.12 in the assay with HCT116 and 0.992 ± 0.054 in the assay with SW480 [2]. For the same molecule, the “TCF/Wnt firefly luciferase reporter signal” value with DLD1 [3] turned out to be 0.958 ± 0.12; in the assay with SW480 [4] it was 1 ± 0.051.
In the same order, the values of `CC1=C2C(O)C(=O)OC3CC4C(C)(C)C(=O)C=C[C@]4(C)C(CC1)[C@]23C` (stereo not given in full) are 0.931 ± 0.015, 0.97 ± 0.13, 1.015 ± 0.0071, 1.01 ± 0.14 and 1.14 ± 0.05.
In the same order, the values of `CC(C)CC1NC(=O)C(NC(=O)c2ncccc2O)C(C)OC(=O)C(c2ccccc2)N(C)C(=O)C(C)NC(=O)C(C(C)C(C)C)N(C)C(=O)CN(C)C(=O)C2CCCN2C1=O` (single isomer, unassigned; isomere) [Neoviridogrisein II (Isomere)] are 0.904 ± 0.024, 0.991 ± 0.07, 1.02 ± 0.03, 0.918 ± 0.1 and 0.937 ± 0.02.
As to `Nc1nc2c(ncn2[C@H]2C[C@H](O)[C@@H](CO)O2)c(=O)[nH]1` [Desoxyguanosin], the cell viability in the assay with DLD1 [1] was 1 ± 0.013; with HCT116, 1.01 ± 0.11; in the assay with SW480 [2], 1.004 ± 0.0078. The “TCF/Wnt firefly luciferase reporter signal” value in the assay on DLD1 [3] came out at 0.989 ± 0.016; in the assay on SW480 [4], 0.997 ± 0.018.
`CC(C)(C)NCC(O)c1ccc(O)c(CO)c1` (stereo not given): the cell viability was 0.952 ± 0.096 in the assay with DLD1 [1], 1.07 ± 0.092 in the assay with HCT116 and 0.922 ± 0.0057 with SW480 [2]. For the same molecule, the “TCF/Wnt firefly luciferase reporter signal” value came to 1.06 ± 0.014 in the assay with DLD1 [3] and 0.995 ± 0.14 in the assay with SW480 [4].
For `CC1(C)CC[C@]2(C(=O)O)CC[C@]3(C)C(=CC[C@@H]4[C@@]5(C)CC[C@H](O)C(C)(C)[C@@H]5[C@H](O)C[C@]43C)[C@@H]2C1`, in that order: 0.946 ± 0.076, 0.955 ± 0.092, 0.992 ± 0.026, 0.952 ± 0.018 and 1.04 ± 0.057.
As for `CN(C)CCOC(c1ccc(Cl)cc1)c1ccccn1` (stereo not given), the cell viability amounted to 1.004 ± 0.0085 in the assay with DLD1 [1], 0.977 ± 0.033 in the assay on HCT116 and 0.916 ± 0.088 with SW480 [2]. Further, the “TCF/Wnt firefly luciferase reporter signal” value in the assay on DLD1 [3] amounted to 0.888 ± 0.0057; with SW480 [4], 0.891 ± 0.12.
For `CC1CCC(C(C)C)C(O)C1` (stereo not given), in that order: 1.05 ± 0.1, 1.04, 1.02 ± 0.066, 1.09 ± 0.035 and 1.01 ± 0.09.
On to `N[C@@H](Cc1cc(I)c(Oc2ccc(O)c(I)c2)c(I)c1)C(=O)O` [LIOTHYRONINE (L- isomer) SODIUM], for which the cell viability turned out to be 0.994 ± 0.093 with DLD1 [1], 1.04 ± 0.091 in the assay on HCT116 and 1.11 ± 0.064 with SW480 [2]. In addition, the “TCF/Wnt firefly luciferase reporter signal” value turned out to be 1.14 ± 0.17 in the assay on DLD1 [3] and 1.055 ± 0.0071 with SW480 [4].
For `COc1cc2ccc(=O)oc2c(O)c1O`, in that order: 0.945 ± 0.077, 0.908 ± 0.061, 0.966 ± 0.062, 1.04 ± 0.042 and 0.9995 ± 0.00071.
With `CC[C@@]1(O)C(=O)OCc2c1cc1n(c2=O)Cc2cc3cc(O)ccc3nc2-1`, the cell viability in the assay on DLD1 [1] is 1.05 ± 0.071; in the assay with HCT116 it was 0.724 ± 0.093; in the assay on SW480 [2], 0.999 ± 0.14. Besides, the entries for the “TCF/Wnt firefly luciferase reporter signal” value with DLD1 [3] and in the assay on SW480 [4] were 0.871 ± 0.1 and 0.805 ± 0.041, respectively.
For `C/C=C(\C)C(=O)[C@@H](C)/C=C(\C)[C@H]1O[C@@](O)([C@@](O)(CC)C(=O)N[C@@H]2C(=O)N3NCCC[C@@H]3C(=O)N(O)[C@@H](C)C(=O)N(C)[C@H](C)C(=O)N3NCCC[C@H]3C(=O)N[C@H]([C@H](C)O)C(=O)O[C@H]2C(C)C)CC[C@@H]1C`, in that order: 0.983 ± 0.053, 1.01 ± 0.17, 1.08, 1.01 ± 0.065 and 1.06 ± 0.035.
For `CN1CC(=O)NC1=N`, the results for the cell viability with DLD1 [1], with HCT116 and with SW480 [2] were 1.02 ± 0.04, 0.943 ± 0.021 and 1.02 ± 0.021, respectively. Besides, the “TCF/Wnt firefly luciferase reporter signal” value with DLD1 [3] amounted to 0.979 ± 0.059; with SW480 [4] it was 0.935 ± 0.13.
In the same order, the values of `COc1ccc(-c2coc3cc(O)ccc3c2=O)cc1` are 1.01 ± 0.071, 1.01 ± 0.15, 0.9355 ± 0.00071, 0.998 ± 0.046 and 0.972 ± 0.069.
In the same order, the values of `C[C@@H]1O[C@H]2O[C@@H]3[C@@H](C)OC(c4ccc5c(c4O)C(=O)c4ccc(C[C@@](C)(O)CC(=O)O)c(O)c4C5=O)C[C@H]3O[C@H]2CC1=O` (stereo not given in full) [Fridamycin D] are 1.14 ± 0.099, 0.942 ± 0.12, 1.02 ± 0.021, 1.14 ± 0.057 and 1.08 ± 0.021.
For the molecule `C1CCC(C(CC2CCCCN2)C2CCCCC2)CC1` (stereo not given), the cell viability in the assay with DLD1 [1] amounted to 1.05 ± 0.05; in the assay on HCT116 it was 0.983 ± 0.052; in the assay on SW480 [2], 1.12 ± 0.021. Further, the entries for the “TCF/Wnt firefly luciferase reporter signal” value in the assay on DLD1 [3] and in the assay with SW480 [4] were 0.971 ± 0.013 and 1.03, respectively.
Turning to `O=C(O)CCCc1ccccc1`, the cell viability with DLD1 [1] was 1.03 and 0.95; in the assay on HCT116, 0.968 and 0.85; in the assay on SW480 [2] it was 0.993 and 1. Also, the “TCF/Wnt firefly luciferase reporter signal” value in the assay on DLD1 [3] is 1.15 and 1.08; with SW480 [4], 1.01 and 1.04.
As for `C/C=C/C=C/[C@@H]1O[C@](O)([C@H](CC)C(=O)NC/C=C/C=C(\C)[C@@H](OC)[C@@H](C)[C@@H]2O[C@H](/C=C/C=C/C=C(\C)C(=O)c3c(O)ccn(C)c3=O)[C@H](O)[C@@H]2O)C[C@H](O)C1(C)C` (single isomer, unassigned; isomere) [Heneicomycin (Isomere)], the results for the cell viability in the assay with DLD1 [1], in the assay on HCT116 and in the assay with SW480 [2] were 0.948 ± 0.037, 1.04 ± 0.14 and 1.035 ± 0.0071, respectively. For the same molecule, the “TCF/Wnt firefly luciferase reporter signal” value came out at 1.05 ± 0.064 in the assay with DLD1 [3] and 1.03 ± 0.021 in the assay with SW480 [4].
As to `C[n+]1cc2c3c(ccc2c2ccc4cc5c(cc4c21)OCO5)OCO3`, the cell viability with DLD1 [1] was determined as 1.02 ± 0.021; in the assay on HCT116 it was 1.08 ± 0.12; in the assay on SW480 [2] it was 0.99 ± 0.043. Also, the “TCF/Wnt firefly luciferase reporter signal” value with DLD1 [3] is 1 ± 0.081; in the assay on SW480 [4], 0.981 ± 0.011.
